In all, about 360,000 compounds went through this assay and about 11,000 (3.1%) were called active. Not shown: some 2% with an inconclusive outcome. This excerpt belongs to a sample that is enriched for actives. Values without a mark were called inactive. Rule as the data show it: active = fluorescence intensity above about 16000; inconclusive = no clear call, values can overlap the other calls; inactive = below that.
Experiment: counter-screen for toxin protease inhibitors: compound fluorescence, primary screen, artefact control for toxin protease inhibitor project, biochemical, multiplex microsphere, HTS (AID 624483)
Settings: compound autofluorescence counterscreen, microsphere flow cytometry; stronger effect = higher value

Structure (SMILES) | fluorescence intensity
Cc1cc2nc(-c3ccc(F)cc3)c(Cc3ccsc3)n2c(C)c1Br | 4760
O=c1c2ccccc2[nH]c(=S)n1-c1cccc(Cl)c1 | 4010
O=C(Nc1sc2c(c1-c1nc3ccccc3[nH]1)CCCC2)C1CC1 | 3170
CC(=O)c1cccc(NC(=S)N2CCCC2)c1 | 4420
CC1=C(C(=O)N(C(C)C)C(C)C)CC(CC(=O)NCCCCc2ccccc2)C(=O)N1CCC1=CCCCC1 (centres undefined) | 5390
CCc1ccc(OC2(C)CCN(CCOc3ccc(C)cc3)C2)cc1 (centres undefined) | 3880
CC1(Cc2cccc(C#N)c2)C(=O)Nc2ccc(-c3cccc(C(F)(F)F)c3)cc21 (centres undefined) | 2910
Cc1nn(Cc2ccccc2)c(C)c1NS(=O)(=O)c1ccccc1 | 5640
CC1(C(=O)NS(=O)(=O)c2ccccc2)CCN1C(=O)c1ccccc1 (centres undefined) | 3830
O=[N+]([O-])c1ccc(C2C3C(c4ccccc4)=NC4(CCCCC4)N32)cc1 (centres undefined) | 7680
Cc1ccc(C(=O)CSc2nc3ccccc3c(=O)n2N)o1 | 19100 (active)
COc1ccccc1CNS(=O)(=O)c1ccc(C)cc1 | 3200
CN(C)C(=O)c1cccn(Cc2cccc(C(F)(F)F)c2)c1=O | 4630
CC(C)NC(=O)CSc1ccccc1C(=O)NCc1ccc2c(c1)OCO2 | 2170
Cc1ccc(C(=O)c2c(NC(=O)c3ccccc3)sc(C)c2C)cc1 | 24600 (active)
Clc1ccc2c(c1)C1=C(C(c3ccncc3)O2)C(c2ccc(Br)cc2)n2ncnc2N1 (centres undefined) | 16600 (active)
CSCCC(c1nnnn1Cc1ccccc1)N1CCN(C/C=C/c2ccccc2)CC1 (centres undefined) | 6070
CCOC(=O)C1(CCOc2ccccc2)CCN(Cc2cc(OC)cc(OC)c2)CC1 | 3960
CCOc1ccc(/C=C(/C#N)c2nnc(N3CCOCC3)n2-c2ccccc2)cc1OC | 3950
C[C@@H]1CC2=C(C(=O)OC(C)(C)O2)[C@@H](C2CC2)O1 | 5730
COc1cccc(CNC(=O)COc2cc(O)c3c(c2)OC(C)(C)CC3=O)c1 | 5480
CC(C)Nc1ncnc2c1ncn2[C@H]1CN(Cc2ccncc2)C[C@@H](CO)O1 | 2910
N#C/C(=C\c1ccc(N2CCOCC2)o1)C(=O)N1CCOCC1 | 3190
COC(=O)C1C(=O)CC(C)(O)C(C(=O)OC)C1c1ccc2c(c1)OCO2 (centres undefined) | 8340

Structure (SMILES) | fluorescence intensity
O=C(O)C(=Cc1ccccc1[N+](=O)[O-])c1ccccc1 | 3020
COc1ccc(CN2CCC(C)(Oc3cccc(F)c3)C2)c2ccccc12 (centres undefined) | 3240
Cn1sc(=O)c2cc(S(=O)(=O)NC3CC3)ccc21 | 3800
COc1ccc(C(O)c2nc(-c3ccc4c(c3)OCO4)cs2)cc1 (centres undefined) | 2970
CC(C)(C)N1C(=O)c2c(C(=O)OCc3ccccc3)[nH]c(-c3ccccc3)c2C1=O | 5800
C=CCOc1ccccc1/C=N/NC(=O)Cc1ccccc1 | 4140
Cc1cc(NC(=O)c2cnn3cccnc23)n(-c2ccccc2)n1 | 19500 (active)
NNc1nc2c(Cl)cccc2s1 | 6940
CC(=O)Nc1cccc(-c2cc(NC(C)=O)c3ncc(-c4ccccc4)n3c2)c1 | 3750
CCC(C)(C)NC(=O)CN(Cc1cccs1)C(=O)CNS(=O)(=O)c1ccc(F)cc1 | 4360
Cn1c(CC(=O)Nc2ccc(F)cc2)nnc1SCC(=O)NC1CCCCC1 | 3940
CN1CC(c2ccccc2)C2(COc3ccccc3C2=O)C12C(=O)Nc1ccccc12 (centres undefined) | 16700 (active)
OC[C@@H]1CN(Cc2ccc3c(c2)OCO3)C[C@H](n2cnc3c(NCc4ccco4)ncnc32)O1 | 3680
c1nnc2c3c4c(sc3ncn12)CCC4 | 23300 (active)
O=C1Nc2c(Br)cc(Br)cc2C1(O)N1CCOCC1 (centres undefined) | 4310
Cn1c(=O)cc(OCC(=O)N2CCN(c3ccccc3F)CC2)c2ccccc21 | 2380
COc1ncnc2c1N=C1CC(C)(C)CC(N)=C1S2 | 10000
NCCCCC(C(=O)O)N(C(=O)OCc1ccccc1)C(=O)OCc1ccccc1 (centres undefined) | 4320
COCCCNc1ccn2nc(-c3ccc(CC(C)C)cc3)cc2n1 | 3740
O=C(CN1CCN(S(=O)(=O)c2ccc(Cl)s2)CC1)NCc1ccc(Cl)cc1 | 19600 (active)
NS(=O)(=O)c1ccc(NC2=CC(c3ccc(F)cc3)N(c3ccc(S(N)(=O)=O)cc3)C2=O)cc1 (centres undefined) | 4340
O=C(CCCN1C(=O)c2ccccc2C1=O)Oc1ccc(Cl)cc1 | 2140
Cc1ccc(F)c(S(=O)(=O)NC(=O)C2(C)CCN2C(=O)c2ccco2)c1 (centres undefined) | 3860
O=CNc1cc(-c2ccc(C(=O)N3CCOCC3)cc2)cn2c(-c3ccc(F)cc3)cnc12 | 4100

Structure (SMILES) | fluorescence intensity
CSc1nc(-c2ccco2)nn1C(=O)c1ccccc1Cl | 4950
CCC1OC(C2CC2)CC2=C1C(=O)OC(C)(C)O2 (centres undefined) | 5440
Cc1ccc(S(=O)(=O)N2CC[C@H]3[C@@H](C2)C(=O)C[C@@H](c2ccccc2)N3S(=O)(=O)c2ccc(C)cc2)cc1 | 6280
O=C(NC1(C(F)(F)F)NC(=O)N(Cc2cccnc2)C1=O)c1ccccc1Cl (centres undefined) | 21200 (active)
CCOc1ccc(CCN2C(=S)N([C@@H](CC(C)C)CN3CCC[C@@H]3CN3C(=S)NC[C@@H]3Cc3ccc(O)cc3)C[C@@H]2CC(C)C)cc1 | 6060
CCC1=C(C(=O)OC)C(c2cc(OC)ccc2OC)C(C#N)=C(N)O1 (centres undefined) | 21500 (active)
CNC(=O)c1nnc(Cc2ccc(Cl)cc2)o1 | 4900
c1ccc(-c2ccnc3nc(-n4cccc4)nn23)cc1 | 16400 (active)
Cc1ccc(CN2C(=O)N/C(=C/c3cc(C)n(-c4ccccn4)c3C)C2=O)cc1 | 9250
O=C(CC1NCCNC1=O)Nc1ccc(Oc2ccccc2)cc1 (centres undefined) | 16900 (active)
O=C(NNS(=O)(=O)c1c(F)cc(F)c(Cl)c1F)C12CC3CC(CC(C3)C1)C2 | 4000
CCOC(=O)C1=C(CSc2nnnn2C)N(C)C(=O)NC1c1ccccc1 (centres undefined) | 4330
Cc1ccc(CCNC(=O)C2CCN(S(=O)(=O)N3CCCC3)CC2)cc1 | 9470
Cc1ccccc1N1C(=O)C2ON(c3ccccc3)C(c3ccncc3)C2C1=O (centres undefined) | 23600 (active)
COc1cccc(NC(=O)N2CCC(NC(=O)C(Cc3cccc(C)c3)NC(C)=O)CC2)c1 (centres undefined) | 3850
C/C(=N\N)c1c(-c2ccccc2)c2cc(Br)ccc2[nH]c1=O | 3410
CC(=O)c1nn(-c2ccccc2)c(=Nc2ccccc2)cc1C | 4100
COc1ccc(OC)c(NC(=O)N[C@H](Cc2ccccc2)C(=O)NN)c1 | 5710
CC(C)(O)C1=C[N+](=O)CC=C1 | 6070
CC(C)NC(=O)C1(C)CCCCN1Cc1cccc(C(F)(F)F)c1 (centres undefined) | 3020
CCN(CC(=O)NC(=O)NCc1ccccc1)Cc1nc2ccccc2c(=O)[nH]1 | 4790
Clc1ccc(C[n+]2cc(-c3ccccc3)n3c2CCC3)cc1 | 3590
CCCCn1nc(C(=O)Nc2cccc(C(=O)NC3CC3)c2)c2ccccc2c1=O | 3390
C=C(C)CNC(=S)/N=c1\scc(C)n1CC | 8000

Structure (SMILES) | fluorescence intensity
O=C(c1ccc(Cl)c([N+](=O)[O-])c1)N1CCN(c2ccccc2)CC1 | 4410
CC(=NC1CCN(Cc2ccccc2)CC1)c1c(O)[nH]c(=O)[nH]c1=O | 22800 (active)
CC1(C)Cc2ccccc2-c2nc(CN3CCOCC3)[nH]c(=O)c21 | 22300 (active)
Cn1cccc1C1(C(F)(F)F)NCCNC1=O (centres undefined) | 20400 (active)
CCn1c(=O)cc(OCC(=O)NCCCN2CCN(c3cccc(Cl)c3)CC2)c2ccccc21 | 20500 (active)
COc1ccc(S(=O)(=O)N2CCCC2)c(C)c1C | 16000
COc1ccc(NC(=O)CN(C)S(=O)(=O)c2ccccc2)cc1OC | 16600 (active)
Cc1nc2ncnn2c(C)c1CCC(=O)N1CCN(C(=O)c2ccco2)CC1 | 23100 (active)
CCOC(=O)c1cnc2c(c(C)nn2CC)c1Cl | 4390
CCOc1cc(C)c(S(=O)(=O)NCc2ccccn2)cc1C | 3700
CCc1nc2c(OCc3ccc(Cl)cc3Cl)cccn2c1N(C)C(=O)C(C)C | 4460
Cc1cc2ccccn2c1C(=O)c1cccc(F)c1 | 3460
COc1ccc(C(=O)NCc2nnc(SCCOc3ccccc3)n2C)cc1 | 5100
O=C1C2(c3ccccc3)CN(CCCO)CC1(c1ccccc1)CN(CCCO)C2 | 10600
O=C(NCc1ccc2c(c1)OCO2)C1CCCN(S(=O)(=O)c2cccs2)C1 (centres undefined) | 5650
CCn1cc(C(=O)N2CC=C(c3ccccc3)CC2)c(=O)c2ccc(C)nc21 | 11100
CCN(C(=O)CSc1nnnn1-c1ccccc1OC)C1CCS(=O)(=O)C1 (centres undefined) | 5910
CCOc1cc(-c2nc3cc(C)ccn3c2NCC2CCCO2)ccc1O (centres undefined) | 4290
O=C(Cc1coc2ccc3ccccc3c12)NCc1cccs1 | 1980
CC(=NC1CCN(Cc2ccccc2)CC1)c1c(O)n(C)c(=O)n(C)c1=O | 22500 (active)
COc1ccc(Cl)cc1S(=O)(=O)Nc1cccc(C(=O)O)c1 | 22100 (active)
CCNC(=O)C1(C)CCCN(C(=O)c2c(C)noc2C)C1 (centres undefined) | 2990
